Reference: PubChem BioAssay (NCI)
About 83,000 compounds went through this panel and 20% of them were active in at least one assay; those are over-represented in the sample as a whole.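 Assay: single dose, 48 h. Readout: percent growth (0 = no net growth; negative = cell death). Active: <10.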 Activity calls are given as the source filed them.

Legend:
Test in all cases: NCI-60 one-dose screen, 48 h (100 = growth as untreated, 0 = no growth, -100 = all killed)
Settings in all cases: 10 µM unless noted
[1] = system: HCT-15 colon
[2] = system: HT29 colon
[3] = system: SNB-75 CNS
[4] = system: SNB-19 CNS
[5] = system: U251 CNS
[6] = system: PC-3 prostate
[7] = system: UACC-62 melanoma
[8] = system: LOX IMVI melanoma
[9] = system: SK-MEL-28 melanoma
[10] = system: SK-MEL-5 melanoma

Measured: growth

COC(=O)c1ccc(C)cc1
inactive: [1] 105% | [2] 98.6% | [3] 89.2% | [4] 115% | [5] 94.9% | [6] 97.5% | [7] 106% | [8] 99.5% | [9] 113%

c1ccc2nc(-c3ccc4ccccc4n3)ccc2c1
inactive: [1] 104% | [2] 105% | [3] 85.6% | [4] 105% | [6] 84.5% | [10] 88.9% | [7] 97% | [8] 92.2% | [9] 106%

N#Cc1c(NC(=O)c2ccc([N+](=O)[O-])o2)[n+]([O-])c2cc(F)c(F)cc2[n+]1[O-]
inactive: [1] 95.1% | [2] 102% | [3] 114% | [4] 121% | [6] 98.8% | [10] 79.6% | [7] 100% | [8] 84.7% | [9] 99.7%

CCn1cc(C(=O)O)c(=O)c2cc(F)c(N3CCN(S(=O)(=O)c4ccc(Cl)cc4Cl)CC3)cc21
active: [1] 7.58% | [2] 1.87% | [6] 1.6% | [8] -35.4%
inactive: [3] 74.8% | [4] 26.2% | [5] 12.1% | [7] 16.1% | [9] 107%

O=C1CCC(=O)N1Cc1ccccc1
inactive: [1] 99.9% | [2] 101% | [4] 110% | [5] 101% | [6] 100% | [10] 102% | [7] 104% | [8] 90.5% | [9] 101%

CN(C)C/C=C/C(=O)Nc1cc2c(Nc3ccc(F)c(Cl)c3F)ncnc2cc1OCCOC(F)F
active: [1] 9.17% | [2] 2.75%
inactive: [4] 36.6% | [6] 11% | [10] 37.5% | [7] 28.9% | [8] 15.3% | [9] 49.4%

O=C(NNC(=S)Nc1ccccc1)c1ccccn1
inactive: [1] 22.8% | [2] 57.2% | [4] 52.2% | [5] 20.4% | [6] 34.4% | [10] 13.8% | [9] 46%
active: [7] 5%

CC(=O)C1CCC(C)=CC1=O (configuration not stated)
inactive: [1] 99.4% | [2] 103% | [4] 101% | [5] 97.4% | [6] 96.3% | [10] 108% | [7] 101% | [8] 94% | [9] 103%

CN1CCN(c2ccc3cc(-c4nc5ccccc5[nH]4)c(=O)oc3c2)CC1
inactive: [1] 91% | [2] 108% | [4] 118% | [6] 83.2% | [10] 74.6% | [7] 81.6% | [8] 87.2% | [9] 94.9%

N#Cc1ccc(NC(=O)c2ccc3cccnc3c2O)cc1
inactive: [1] 31.4% | [2] 30.7% | [4] 23.6% | [5] 14.6% | [6] 45.9% | [10] 14.4% | [9] 34.5%
active: [7] 9.43%

Nc1ccc(S(=O)(=O)c2ccc(Cl)cc2)cc1
inactive: [1] 97.8% | [2] 98.1% | [4] 93.9% | [6] 89.7% | [10] 95.2% | [7] 85.8% | [8] 95.6% | [9] 102%

CCN(CC)CCSc1c2ccc(Cl)cc2nc2ccc(OC)cc12
inactive: [1] 47.4% | [2] 34.8% | [4] 92% | [5] 93% | [6] 91.4% | [10] 103% | [7] 93.2% | [8] 36.7% | [9] 113%

COc1ccccc1CNCCCN1C(=O)c2ccc3c4c(ccc(c24)C1=O)C(=O)N(CCCNCCCCNCCCCN)C3=O
active: [2] 1.62% | [3] -37.8% | [4] 4.86% | [6] -12.5% | [8] -3.52% | [9] -13.9%
inactive: [1] 30.6%

COc1ccccc1OCC(=O)Nc1sc2c(c1C(N)=O)CCC2
inactive: [1] 83.1% | [2] 74.1% | [4] 70.4% | [5] 60.9% | [6] 88.1% | [10] 70% | [7] 49.7% | [8] 50.5% | [9] 101%

CCCCC[C@@H]1Cc2cc(O)c(C(=O)O)c3c2[C@H](C[C@@]2(CCCO2)O3)O1
inactive: [1] 112% | [2] 113% | [4] 107% | [5] 105% | [6] 101% | [10] 111% | [7] 110% | [8] 93.6% | [9] 109%

O=S(=O)(O)CCl
inactive: [1] 96.3% | [2] 95.9% | [4] 106% | [5] 97.1% | [6] 91.6% | [10] 103% | [7] 100% | [8] 86.8% | [9] 102%

CCCC1OC(c2ccc(C(C)C)cc2)OCC1CC (configuration not stated)
inactive: [1] 103% | [2] 97% | [4] 106% | [5] 95.7% | [6] 78.7% | [10] 104% | [8] 97.7% | [9] 104%

CC(=O)Nc1nc(C(=O)N2N=C(C)/C(=C/c3ccccc3)C2=O)cs1
inactive: [1] 105% | [2] 97.5% | [4] 103% | [5] 104% | [6] 97.7% | [10] 108% | [7] 114% | [8] 98.7% | [9] 121%

Clc1ccc(-c2nc(-c3ccco3)cn3ccnc23)cc1
inactive: [1] 50.1% | [2] 40.3% | [4] 30.6% | [6] 60.2% | [10] 58% | [7] 88% | [8] 55.2% | [9] 102%
active: [5] -51.3%

COC(=O)CCCCN=Cc1c(O)c(O)c(C(C)C)c2cc(C)c(-c3c(C)cc4c(C(C)C)c(O)c(O)c(C=NCCCCC(=O)OC)c4c3O)c(O)c12
inactive: [1] 11.1% | [3] 42.6% | [4] 17.6% | [6] 12.1% | [7] 33.5% | [8] 17.4% | [9] 31.1%
active: [2] 4.56%

COc1ccc(/C=C/C(=O)OCC(=O)NNC(=O)c2ccccc2)cc1OC
inactive: [1] 108% | [2] 105% | [4] 111% | [5] 97% | [6] 97.3% | [10] 97.8% | [7] 98.4% | [8] 87.1% | [9] 125%

CCCCCCCC/C=C\CCCCCCCCOc1ccccc1CCOP(=O)(O)OCC[N+](C)(C)C
inactive: [1] 46.7% | [2] 10.9% | [3] 55.4% | [4] 20.1% | [7] 54.2% | [8] 60.6% | [9] 89.1%
active: [6] 0.679%

CCNc1nc(N2CC(=O)Nc3cc(OC)ccc32)c2ccccc2n1
active: [1] 6.11% | [2] 0.723% | [5] 8.29% | [6] 6.21% | [10] -81.6% | [7] 9.13%
inactive: [4] 19.2% | [8] 20.5% | [9] 45%

O=C1c2ccccc2C(=O)c2c(N=Nc3sc(=O)[nH]c3S)cccc21
inactive: [1] 94% | [2] 82.9% | [4] 93.4% | [5] 91.6% | [6] 89.9% | [10] 93.4% | [7] 88.8% | [8] 84.9% | [9] 110%

C[N+](C)(C)c1ccc(CC2c3ccccc3-c3ccccc32)cc1
inactive: [1] 98.1% | [2] 65.9% | [4] 23.2% | [5] 19.3% | [6] 56.1% | [10] 77.1% | [7] 81.5% | [8] 86.3% | [9] 81.3%

COc1ccc(/C=C2\Oc3cc(OCCN4CCCC4)ccc3C2=O)c(OC)c1
inactive: [1] 80.2% | [2] 17.6% | [4] 92.2% | [5] 76.5% | [6] 84.9% | [10] 90.2% | [7] 101% | [8] 81.2% | [9] 96.9%

Nc1cc2c(cc1N)-c1cc(N)c(N)cc1C2
inactive: [1] 97.4% | [2] 107% | [4] 107% | [5] 99.1% | [6] 80.5% | [10] 101% | [7] 99.9% | [8] 94% | [9] 115%

COc1ccc(NC(=O)CSc2nc3ccc(Cl)cc3c(=O)n2-c2ccccc2C(F)(F)F)c(OC)c1OC
inactive: [1] 97.8% | [2] 97.3% | [4] 68.1% | [5] 58% | [6] 75.1% | [10] 89.7% | [7] 68.7% | [8] 88% | [9] 92.1%

COc1ccc2c(c1)NC(=O)CN2c1nc(NC2CC2)nc2ccccc12
active: [2] 3.45% | [6] 4.75% | [10] -55.3%
inactive: [1] 10.5% | [4] 29.9% | [7] 26.1% | [9] 54.7%

COc1ccc2c(c1)NC(=O)CN2c1nc(C)nc2ccccc12
inactive: [4] 34.4% | [5] 16.2% | [6] 15.1% | [7] 35.7% | [8] 22% | [9] 59%
active: [1] 9.21% | [2] 3.4% | [10] -34.8%

CCOC(=O)C(Cc1ccccc1)n1c(O)c(C=Nc2ccc(C(=O)OCCN(CC)CC)cc2)sc1=O (configuration not stated)
inactive: [1] 89.4% | [2] 62.4% | [4] 95.3% | [5] 96.3% | [6] 72.8% | [10] 88.7% | [7] 97.7% | [8] 93.7% | [9] 93.1%
